Source: PubChem BioAssay (National Center for Advancing Translational Sciences (NCATS))
Nrf2 inh: inhibitors of Nrf2 signaling | A549 ARE-Fluc reporter, luciferase luminescence, 18-24 h | Potency, µM (highest dose often 46 µM), actives largely listed as inhibitors | 360,000 tested, 2.1% active | AID 504444; also: nearly all actives have a fitted effect of over 60% in size
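A549 ARE_Fluc cells (5000/well, 5% FBS OPTI-MEM) pre-incubated 2 h, then treated with compounds 18-24 h at 37C/5% CO2 in concentration-response. CellTiter-Fluor viability read first; BugLite luciferase luminescence after 15 min at room temperature gives Nrf2 activity.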
LDHA inh: blocks human lactate dehydrogenase A; AID 1347041; purified LDHA, NADH/diaphorase-resazurin fluorescence; active compounds read low; activity change, % (values are at about 110 or 230 µM); P00338; 480,000 tested, 0.15% active; in the data active = activity change below about -30%; inconclusive = mostly about -25% to -30%
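Remaining NADH was detected by diaphorase (0.133 mg/mL) converting 37 µM resazurin to fluorescent resorufin, read at 0 and 20 minutes. The preceding 5-minute room-temperature reaction used 2 nM LDHA, 0.2 mM sodium pyruvate and 0.06 mM NADH at pH 7.4.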
ERG Ets-DNA blk: blocks human ERG Ets domain binding to DNA. P11308. fluorescence polarization, His-ERG Ets domain / labelled DNA. Potency, µM (top dose mostly 76.9 µM), usual class: inhibitors. 370,000 tested, 0.028% active. AID 624246; active = well fitted inhibition curve with a large enough effect in the polarisation, with a control signal flat; inconclusive = small, poorly fitted or top-dose-only effect, or effect the other way, or a change in a side signal; inactive = no such curve, though single readings can be large or run the other way; the % refers to the polarisation;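 also: polarization taken with two DNA probes labelled with fluorescein and Texas red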
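His-tagged ERG Ets domain (1 uM in the protein solution; 300mM KCl, 50mM Tris-HCl, 1mM EDTA, 1mM DTT, pH 7.5) received compound, then a probe mix of 5 nM fluorescein-DNA and 100nM Texas-615-DNA. Fluorescence polarization was read for both dyes.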
A549 tox-1: A549 cytotoxicity, counter-screen for Nrf2 inhibitors; AID 504648; A549 ARE-Fluc cells, CellTiter-Fluor viability, 18-24 h; 390,000 tested, 0.16% active; Potency, µM (top dose mostly 46 µM), hits mostly inhibitors
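A549 ARE_Fluc cells in 5% FBS OPTI-MEM were exposed to compounds in concentration-response for 18-24 h at 37 deg C. Viability was read by CellTiter-Fluor fluorescence (Ex 405/Em 525) after 30 min, before the luciferase read.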
ALOX12 inh: ALOX12 (human) lipoxygenase inhibition | purified 12hLO, xylenol orange hydroperoxide absorbance | 580,000 tested, 1.1% active | P18054 | AID 1671190 | Potency, µM (highest dose often 108 µM), hits mostly inhibitors
Target sequence (P18054 whole entry, looked up): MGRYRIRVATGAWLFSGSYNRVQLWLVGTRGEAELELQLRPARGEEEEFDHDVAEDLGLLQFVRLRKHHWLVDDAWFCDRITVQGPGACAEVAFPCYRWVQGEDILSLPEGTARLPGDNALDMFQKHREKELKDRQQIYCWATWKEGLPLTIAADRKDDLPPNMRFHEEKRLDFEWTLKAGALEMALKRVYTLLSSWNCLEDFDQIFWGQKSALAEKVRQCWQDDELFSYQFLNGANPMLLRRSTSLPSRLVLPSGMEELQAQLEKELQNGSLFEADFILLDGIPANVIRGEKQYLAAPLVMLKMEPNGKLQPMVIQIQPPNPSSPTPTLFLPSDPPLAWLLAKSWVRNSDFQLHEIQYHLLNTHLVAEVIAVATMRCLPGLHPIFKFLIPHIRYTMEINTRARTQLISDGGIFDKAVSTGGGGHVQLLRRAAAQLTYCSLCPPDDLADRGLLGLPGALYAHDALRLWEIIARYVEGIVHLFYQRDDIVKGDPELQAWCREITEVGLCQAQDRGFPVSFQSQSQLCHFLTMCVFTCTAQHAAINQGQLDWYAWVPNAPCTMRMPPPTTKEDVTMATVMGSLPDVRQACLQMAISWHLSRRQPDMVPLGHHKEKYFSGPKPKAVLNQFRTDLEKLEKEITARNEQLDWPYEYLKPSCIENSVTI
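Hydroperoxide product was detected by ferrous iron/xylenol orange as the 573 to 405 nm absorbance ratio. Arachidonic acid at 40 uM (final) was turned over for 30 min at room temperature by 150 nM human 12hLO, pH 7.0 Hepes buffer, after 15 min compound preincubation.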
Nrf2 ARE act: Nrf2 pathway activation. AREc32 ARE-luciferase reporter (MCF7-derived line), luminescence, 24 h. Potency, µM (titrated, usually from 46.1 µM), most hits filed as activators. 410,000 tested, 0.31% active; also: nearly all actives have a fitted effect of over 65% in size
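For detection, Steady-Glo was added and plates sat 30 min at RT; before that, AREc32_Fluc cells grown overnight in OPTI-MEM/5% FBS had been treated with 23 nL compound for 24 hr at 37 deg C.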
FLuc enzyme inh: blocks purified firefly luciferase in Nrf2 counterscreen | shares compounds with Nrf2 inh | purified firefly luciferase, luminescence inhibition | Potency, µM (doses to about 57.5 µM), most hits filed as inhibitors | 1,400 tested, 4% active | AID 720522; also: nearly all actives have a fitted effect of over 65% in size
A549 tox-2: toxic to A549 ARE-Fluc cells in Nrf2 counterscreen | Potency, µM (titrated, usually from 46.1 µM), hits mostly inhibitors | A549 ARE-Fluc cells, cytotoxicity counterscreen | AID 720523 | 1,400 tested, 2% active | shares compounds with Nrf2 inh;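 also: cells exposed to compounds for 18 to 24 hours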
ARE-Fluc inh: reduces Nrf2 ARE reporter signal in A549 cells; A549 ARE-firefly luciferase reporter, luminescence; AID 720524; shares compounds with Nrf2 inh; 1,400 tested, 74% active; Potency, µM (highest dose often 46.1 µM), hits mostly inhibitors; also: nearly all actives have a fitted effect of over 65% in size
Hits are given with their value; n = inactive; u = inconclusive; x = not tested or not shown; [ ] = remark or other dose. Only some compounds are listed: those with a hit (about 2.7% of all), similar ones and a draw of the others. Unless noted, calls follow the shape of the dose curve; as a rule, active = well fitted curve in the direction sought with a large enough effect; inconclusive = small, poorly fitted or top-dose-only effect, or another doubt; inactive = no such curve, though single readings can be large; an effect the other way counts as inactive or inconclusive.

SMILES	Nrf2 inh	LDHA inh	ERG Ets-DNA blk	A549 tox-1	ALOX12 inh	Nrf2 ARE act	FLuc enzyme inh	A549 tox-2	ARE-Fluc inh
O=C(CCc1ncc(-c2c(F)cccc2F)o1)Nc1ccc(F)c(F)c1F	x	n	x	x	n	x	x	x	x
COc1ccc(Nc2nc(C(=O)OCC(=O)c3ccc(Cl)cc3)cs2)cc1	x	n	x	x	u	x	x	x	x
Cc1cc(C)c(C)c(S(=O)(=O)N2CCN(c3ncnc4ccccc34)CC2)c1C	9.2µM	n	n	n	n	n	n	n	9.2µM
CCC(C)NC(=O)C1CCN(C(=O)c2cc3sccc3n2Cc2ccc(Cl)cc2)CC1 (configuration not stated)	2.3µM	n	n	u	n	n	n	u	6.5µM
Nc1ccc(/C=C/c2nccc3ccccc23)cc1	x	n	x	x	x	x	2.7µM	n	u
Cc1c(-c2ccccc2)oc2c(C(=O)OCC(=O)NC(=O)NC3CCCC3)cccc2c1=O	x	n	x	x	n	x	x	x	x
COc1ccc(Cl)cc1NC(=O)CSC1=Nc2ccccc2C2=NC(CCC(=O)NCc3ccc(F)cc3)C(=O)N12 (configuration not stated)	3.7µM	n	n	u	n	n	n	u	15µM
O=C(O)CCSc1ncnc2sc(-c3ccccc3)cc12	2.1µM	n	n	n	n	n	9.5µM	n	6.5µM
CCOc1ccc(S(=O)(=O)NCc2ccncc2)cc1NC(=O)c1ccccc1	0.46µM	n	n	n	n	n	n	n	3.7µM
COc1ccc(Br)cc1CN(C)C(=O)Cc1ccc(OC)c(S(=O)(=O)N2CCOCC2)c1	8.2µM	n	n	n	n	n	n	n	n
COc1cc(OC)c(/C=C/c2nccc3ccccc23)c(OC)c1	x	n	x	x	x	x	7.6µM	n	x
CCNC(=O)C(C)Sc1ncc(-c2ccc(F)cc2)o1 (configuration not stated)	x	n	x	x	n	x	x	x	x
O=C1C(=O)N(CCN2CCOCC2)C(c2ccccc2Cl)/C1=C(\O)c1ccc(Cl)cc1 (configuration not stated)	x	n	x	x	u	x	x	x	x
Cn1c(-c2ccccn2)[n+](C)c2ccccc21	5.2µM	n	n	n	n	n	n	n	10µM
CC(C)c1ccccc1-n1c(SCC(=O)N2CCc3ccccc3C2)nc2ccccc2c1=O	8.2µM	n	n	n	n	n	n	u	16µM
O=[N+]([O-])c1ccc(O)c(-c2nc(-c3ccccc3)c(-c3cccs3)[nH]2)c1	3.7µM	n	n	x	n	n	n	u	21µM
COCC(=O)N(C)[C@H]1C[C@H]2c3cc(-c4ccccc4)ccc3CCN2C(=O)[C@H]1[C@H](C)O	n	n	n	n	n	n	x	x	x
COc1ccc(-c2ocnc2C(=O)NCc2nn(-c3ccccc3)nc2C)cc1	2.9µM	n	n	n	n	n	n	n	5.8µM
O=C(Nc1ccc(S(=O)(=O)N(Cc2ccccc2)c2ccccc2)cc1)c1ccccc1F	n	n	n	n	n	n	x	x	x
CCOC(=O)C1C(=O)C=C(Nc2ccc(C(F)(F)F)cc2)CC1c1ccccc1 (configuration not stated)	x	n	x	x	u	x	x	x	x
Cc1nc([N+](=O)[O-])c(Sc2nc3ccccc3[nH]2)n1Cc1ccccc1	u	n	n	n	n	u	x	x	x
CN(c1ccccc1)S(=O)(=O)c1ccc(Cl)c(C(=O)Nc2ccncc2)c1	8.2µM	n	n	n	n	n	n	n	u
